Source: PubChem (National Center for Advancing Translational Sciences (NCATS))
Compounds with a hit are over-represented: about 2% of the library has one in this group of screens.
TDP43 rescue: TDP-43 toxicity inhibition in yeast. TDP-43 expressing yeast growth rescue, BacTiter-Glo, 24 h. Potency, µM (top dose mostly 46.1 µM), inactives show at the highest dose growth rescue (activation), actives largely listed as activators. 410,000 tested, 1.8% active. AID 652104; note: potency is the fitted concentration of half-maximal effect; % of control where 0% means no effect; nearly all actives have a fitted effect of over 50% in size
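Galactose-induced TDP-43 yeast, OD600=0.02, compound pinned; 24 hr, 30 deg C; BacTiter-Glo luminescence for growth. Inhibitors of TDP-43 toxicity read as activators.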
IDH1 R132H inh: inhibitors of human mutant IDH1 R132H | O75874 | IDH1-R132H enzyme, NADPH consumption, diaphorase/resazurin fluorescence | Potency, µM (titrated, usually from 76.6 µM), inactives show at the top dose activity change, negative = inhibition, hits mostly inhibitors | 390,000 tested, 0.093% active; note: potency is the fitted concentration of half-maximal effect; % is set by controls: 0 for no effect and ±100 for the full control effect; nearly all actives have a fitted effect of over 65% in size
Target sequence (O75874 whole entry R132H, stated change not applied): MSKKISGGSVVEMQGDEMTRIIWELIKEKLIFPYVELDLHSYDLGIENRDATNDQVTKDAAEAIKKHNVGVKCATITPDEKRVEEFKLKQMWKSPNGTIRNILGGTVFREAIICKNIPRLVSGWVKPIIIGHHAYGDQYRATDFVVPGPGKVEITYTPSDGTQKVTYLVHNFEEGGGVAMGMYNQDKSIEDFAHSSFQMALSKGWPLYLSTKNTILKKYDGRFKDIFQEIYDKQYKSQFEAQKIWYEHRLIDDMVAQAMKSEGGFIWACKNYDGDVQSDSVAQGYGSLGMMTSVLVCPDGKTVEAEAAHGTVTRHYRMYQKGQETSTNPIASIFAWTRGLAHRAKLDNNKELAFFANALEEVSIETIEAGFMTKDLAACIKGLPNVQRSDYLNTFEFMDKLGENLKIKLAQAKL
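IDH1-R132H (0.5 ug/mL) preincubated 30 min with compound, then NADPH (0.016 mM) and alpha-KG (2 mM) added; 80 min at RT, pH 7.5. Remaining NADPH coupled via diaphorase/resazurin to fluorescence (540/590 nm); concentration-response curves normalized to no-enzyme control.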
FUS suppressor: FUS proteinopathy suppression in yeast; S. cerevisiae FUS-expressing, growth rescue, OD600, 24 h; 390,000 tested, 0.24% active; Potency, µM (top dose mostly 76.6 µM), most hits filed as activators;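 note: potency is the fitted concentration of half-maximal effect; plate controls were DMSO vehicle for no effect and reference control for full effect; nearly all actives have a fitted effect of over 55% in size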
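S. cerevisiae expressing FUS from galactose induction served as the toxicity model. Growth after 24hr at 30C, read as absorbance at 600 nm, indicates suppression of toxicity; compounds dosed at several concentrations.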
aSyn yeast inh: alpha-synuclein toxicity inhibition in yeast. Yeast expressing alpha-synuclein, growth rescue, BacTiter-Glo, 24 h. Potency, µM (titrated, usually from 46.1 µM), without a hit: at the highest dose growth rescue (activation), hits mostly activators. 370,000 tested, 0.14% active. AID 652106; note: potency is the fitted concentration of half-maximal effect; % of control where 0% means no effect; nearly all actives have a fitted effect of over 65% in size
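Galactose-induced alpha-syn yeast (OD600=0.02, raffinose-pregrown) + pinned cpd, 24 hr, 30 deg C; growth by BacTiter-Glo luminescence. Growth restoration scores as activation.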
Abeta rescue: compounds reversing amyloid beta toxicity in yeast. yeast expressing A-beta42, growth rescue, OD600, 48 h; response scale: 0% DMSO, 100% iron-clioquinol control. Potency, µM (highest dose often 46.1 µM), most hits filed as activators. 410,000 tested, 0.063% active; note: potency is the fitted concentration of half-maximal effect; nearly all actives have a fitted effect of over 55% in size
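Yeast A-beta toxicity model in growth medium with pinned compounds, 48 h at 30 C; growth read as absorbance at 600 nm. Normalized to FeCl3/clioquinol equimolar mix (positive) and DMSO (negative).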
LDHA block: blocks human lactate dehydrogenase A; P00338; activity change, % (values are at about 110 or 230 µM); purified LDHA, NADH/diaphorase-resazurin fluorescence; stronger effect = lower value; 480,000 tested, 0.15% active; in the data active = activity change below about -30%; inconclusive = mostly about -25% to -30%;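 note: plate controls were DMSO wells for no effect and wells without enzyme for full effect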
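Remaining NADH was detected by diaphorase (0.133 mg/mL) converting 37 µM resazurin to fluorescent resorufin, read at 0 and 20 minutes. The preceding 5-minute room-temperature reaction used 2 nM LDHA, 0.2 mM sodium pyruvate and 0.06 mM NADH at pH 7.4.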
Starred values were filed as active, the others as inactive; i = inactive; ? = inconclusive; / = no result given. Unless noted, calls come from the whole dose curve; as a rule, active = well fitted curve in the direction sought with a large enough effect; inconclusive = small, poorly fitted or top-dose-only effect, or another doubt; inactive = no such curve, though single readings can be large; an effect the other way counts as inactive or inconclusive.

SMILES | TDP43 rescue | IDH1 R132H inh | FUS suppressor | aSyn yeast inh | Abeta rescue | LDHA block
COc1ccc(OC)c(C(=O)c2oc3ccc(NC(=O)C(C)(C)C)cc3c2C)c1 | / | / | / | / | / | -1.0
CCc1ccc(CN(C)C(=O)c2cc(COc3cc(C)c(Cl)c(C)c3)on2)nc1 | 20µM* | 17.0% | ? | ? | i | 0.0
CCc1ccc(NS(=O)(=O)c2ccc3[nH]cc(C(=O)NC4CCCC4)c(=O)c3c2)cc1 | 11.2% | -12.8% | 28.2µM* | / | i | 13.3
COc1ccc(C(=O)Nc2cccc3ncccc23)cc1 | / | / | / | / | / | -20.5
O=C(O)c1ccc(N/N=C/c2ccc(-c3cc(Cl)ccc3Cl)o2)cc1 | 29.2% | 1.8% | ? | -5.3% | i | -3.6
CC1CCCN(C(=O)c2cc3c(Cl)nc4ccccc4c3s2)C1 (configuration not stated) | 20µM* | -14.7% | i | / | i | -3.2
CC12CCC(=O)N1C(C(=O)Nc1nc(-c3ccc(F)cc3)cs1)CS2 (configuration not stated) | 7.5% | -5.7% | i | 2.4% | i | -12.2
CCCCNC(C(=O)Nc1ccc([N+](=O)[O-])cc1Br)c1ccccc1 (configuration not stated) | 1.9% | 12.3% | i | -7.9% | i | -31.5*
Cc1ccccc1S(=O)(=O)NC(=O)C1(C)CCN1C(=O)c1ccccc1CCc1ccccc1 (configuration not stated) | 35.5µM* | / | ? | -9.5% | i | 1.7
CCc1ccccc1NC(=S)NCCSc1ccc(Cl)cc1 | 12.6µM* | -3.0% | i | -7.6% | i | -4.5
Cc1ccc(NC(=O)CSc2nc(=O)cc(N)n2-c2ccccc2)cc1 | 6.4% | -13.3% | ? | 3.2% | i | -4.3
O=C(CC1CC2CCC1C2)Nc1nc(-c2ccccn2)cs1 (configuration not stated) | 17.8µM* | 1.6% | i | 25.1µM* | 14.1µM* | 2.3
O=C(CSc1nnnn1-c1ccccc1)NC1CCCc2ccccc21 (configuration not stated) | 11.2µM* | -3.6% | i | 5.8% | ? | -3.1
CCOC(=O)[C@]12CCC=C1N(Cc1ccc(Cl)cc1Cl)C(=O)[C@H](CC(=O)N1CCCC1)C2 | ? | / | ? | 19.9% | ? | -1.2
COc1cccc(CNC(=O)CSCc2cnn(-c3ccccc3)c2-n2cccc2)c1OC | ? | 2.6% | i | 20.8% | i | 1.9
CCCCN(CC)S(=O)(=O)c1ccc(C(=O)Nc2nnc(CSC)o2)cc1 | ? | -5.0% | i | 31.6µM* | i | -1.6
S=C(NCCc1ccccc1)N1CCC2CC1c1cc(-c3ccc4c(c3)OCO4)ccc12 (configuration not stated) | ? | / | i | -10.8% | i | -12.9
COc1ccc(C2SCCN2C(=S)Nc2cccc(Cl)c2)cc1 (configuration not stated) | 17.8µM* | 3.6% | / | 18.6% | i | 0.4
COc1cc(C2CC(=O)Oc3c2c(=O)[nH]c2ccccc32)cc(OC)c1OC (configuration not stated) | 17.1% | -1.0% | i | 3.0% | i | -10.9
Cc1nc2c(OCc3cc(Cl)cc(Cl)c3)cccn2c1N(C)C(=O)CCC1CCCC1 | 35.5µM* | / | ? | -44.2% | i | 4.1
Cc1cc([N+](=O)[O-])ccc1N=C/C(Br)=C/c1ccccc1 | / | / | / | / | / | 34.5
CC1CCN(c2nc(-c3ccncc3)nc3ccccc23)CC1 | 12.6µM* | 8.3% | i | ? | i | 3.0
CCc1nn(CCCC(=O)NC2CCCCC2C)c(=O)c2cc3occc3n12 (configuration not stated) | 22.4µM* | -2.3% | i | 4.4% | i | -4.6
O=C(COc1ccc(Cl)cc1)NCc1ccc(F)cc1 | 11.2µM* | 4.5% | i | 2.7% | i | -2.9
Cn1ncc2c(NCc3cccc(Cl)c3)ncnc21 | 14.1µM* | -1.2% | i | / | i | -1.4
SMILES | TDP43 rescue | IDH1 R132H inh | FUS suppressor | aSyn yeast inh | Abeta rescue | LDHA block
COCCNc1nc2cc(-c3ccc(C)cc3)sc2c(=O)n1C | 11.2µM* | / | i | 0.1% | i | -2.8
COc1ccc(CN2C(=O)c3cccnc3C2Nc2ccc(C)cc2)cc1 (configuration not stated) | -1.3% | 0.4% | ? | -3.6% | i | -5.6
O=C(O)c1ccc(N/N=C/c2ccc(-c3cccc(Cl)c3)o2)cc1 | 17.8µM* | -23.5% | i | -16.0% | i | -7.3
COc1ccc(-c2nc(C(=O)NCC3CCCO3)cc3c2[nH]c2ccccc23)cc1 (configuration not stated) | 0.0% | -4.3% | ? | -3.8% | i | 1.5
Cc1ccc(-c2nc(C(=O)NCC3CCCO3)cc3c2[nH]c2ccccc23)cc1 (configuration not stated) | 25.1µM* | -6.2% | i | ? | i | -0.4
CCn1c2ccccc2c2cc(N)ccc21 | 0.2% | 2.5% | i | -0.8% | i | 7.6
CC(C)(C)OC(=O)N1CCC(CC2CC(c3ccccc3)=NO2)(C(=O)O)CC1 (configuration not stated) | 22.4µM* | 10.4% | i | 10.7% | i | -11.3
OC(c1ccc(F)c(F)c1)c1nc(-c2cccc3cccnc23)cs1 (configuration not stated) | 13.2% | / | i | 23.3% | ? | -4.3
Cc1cccc(Cn2c(-c3cccs3)nc3ccccc32)c1 | 18.6% | 6.7% | i | -31.0% | i | 1.1
Cc1cc(C)nc(NS(=O)(=O)c2ccc(Nc3nc(-c4ccc(C(C)C)cc4)cs3)cc2)n1 | / | / | / | / | / | -2.6
CCOC(=O)NC(=O)CSc1nc(C)cc(C)c1C#N | 15.8µM* | 4.2% | i | 2.0% | i | 3.5
N/C(=N\OC(=O)CCC1CCCCC1)c1ccc([N+](=O)[O-])cc1 | 20µM* | 0.9% | / | -5.6% | i | -8.6
Cc1ccc(NC(=O)N2CCCC(c3ccccc3)C2)cc1 (configuration not stated) | 17.8µM* | 40.3% | i | -3.3% | i | -2.6
COc1cccc(N2C(C(C)=O)=NN(c3ccccc3)C2c2ccc(N3CCOCC3)cc2)c1 (configuration not stated) | -24.6% | 2.3% | / | -4.3% | i | 2.6
CCOc1ccc(NC(=S)NC(=O)c2c(Cl)cnn2CC)c([N+](=O)[O-])c1 | 4.7% | 5.2% | / | 2.3% | i | -9.3
COc1ccc(N2CCN(CC(O)COc3ccc(C(C)(C)C)cc3)CC2)cc1 (configuration not stated) | 12.6µM* | -19.2% | i | / | i | -11.2
CC(=O)N1c2ccccc2Oc2cc3ccccc3cc21 | 12.6µM* | 11.4% | i | 8.9% | i | 2.9
COc1ccccc1CNC(=O)CSCc1cnn(-c2ccccc2)c1-n1cccc1 | 17.8µM* | -1.3% | i | 14.2% | i | -3.1
